Experimental data taken from PubChem BioAssay (Tox21).
Results filed as inconclusive are left out. Calls of active or inactive are those of the source. Unless noted, calls come from the whole dose curve; as a rule, active = well fitted cell-killing curve with a large enough effect in the repeat runs; inconclusive = weak or mixed curves, or effect the other way; inactive = no such curve, though single readings can be large or run the other way.
% is set by controls: 0 for no effect and ±100 for the full control effect.

Target: Progesterone receptor (Homo sapiens) (UniProt P06401)
Sequence (P06401 whole entry, looked up): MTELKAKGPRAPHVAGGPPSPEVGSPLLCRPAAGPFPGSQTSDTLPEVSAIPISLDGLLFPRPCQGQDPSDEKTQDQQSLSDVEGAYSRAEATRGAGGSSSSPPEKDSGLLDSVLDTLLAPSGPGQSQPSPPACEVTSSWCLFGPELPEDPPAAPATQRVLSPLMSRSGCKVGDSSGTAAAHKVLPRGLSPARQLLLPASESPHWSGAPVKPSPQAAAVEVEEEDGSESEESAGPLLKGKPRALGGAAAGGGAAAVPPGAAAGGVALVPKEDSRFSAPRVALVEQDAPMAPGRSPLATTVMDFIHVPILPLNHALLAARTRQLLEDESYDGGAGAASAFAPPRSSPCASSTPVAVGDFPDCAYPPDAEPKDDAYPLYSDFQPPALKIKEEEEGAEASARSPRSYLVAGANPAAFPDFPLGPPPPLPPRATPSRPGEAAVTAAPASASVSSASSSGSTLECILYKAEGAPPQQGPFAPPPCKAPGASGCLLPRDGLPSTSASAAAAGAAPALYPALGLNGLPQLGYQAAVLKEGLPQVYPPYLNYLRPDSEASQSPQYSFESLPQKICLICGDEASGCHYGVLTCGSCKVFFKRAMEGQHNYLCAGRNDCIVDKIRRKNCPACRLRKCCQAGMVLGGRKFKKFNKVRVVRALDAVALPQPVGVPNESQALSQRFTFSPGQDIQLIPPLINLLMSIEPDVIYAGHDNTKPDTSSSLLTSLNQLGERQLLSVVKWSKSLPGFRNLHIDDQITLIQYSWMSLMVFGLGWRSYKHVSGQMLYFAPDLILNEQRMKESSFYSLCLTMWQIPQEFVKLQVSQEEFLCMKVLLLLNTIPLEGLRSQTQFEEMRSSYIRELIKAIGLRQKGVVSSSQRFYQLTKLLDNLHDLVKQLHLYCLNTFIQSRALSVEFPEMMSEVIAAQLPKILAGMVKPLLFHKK
Assay: qHTS assay to identify small molecule antagonists of the progesterone receptor (PR) signaling pathway (AID 1346795; active = well fitted inhibition curve with a large enough effect in the signal ratio in the repeat runs, not every such curve was filed as active; the % refers to the signal ratio)
Conditions: PR-UAS-bla HEK293T, beta-lactamase FRET ratio, 16 h; series mostly up to 92.4 µM; activity change, negative = inhibition: at the top concentration
How it was run: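 PR-UAS-bla HEK293T cells carrying a UAS-driven beta-lactamase reporter were plated in medium with 2% charcoal-stripped FBS and rested 6 hr at 37C. Compounds were added with 1 nM R5020 (final) for 16 hr, then FRET substrate loaded 2 hr at room temperature.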
For CCOC(=O)Cc1cccc2ccccc12, the “activity change, negative = inhibition” value was -10.2% (inactive).
With CCO[C@H](Cc1ccc(OCCc2ccc(OS(C)(=O)=O)cc2)cc1)C(=O)O the “activity change, negative = inhibition” value was 7.5% [at 42.5 µM] (inactive).
With OC[C@H]1O[C@@H](OCCc2ccc(O)cc2)[C@H](O)[C@@H](O)[C@@H]1O the “activity change, negative = inhibition” value was 5.19% [at 42.5 µM] (inactive).
With C=C1[C@H]2CC[C@@H]3[C@H]2C(C)(C)CCC[C@]13C the “activity change, negative = inhibition” value was -2.75% (inactive).
For CCOC(=O)c1cccnc1, the “activity change, negative = inhibition” value was 9.57% [at 42.5 µM] (inactive).
In the case of CN1Cc2cc(C(=O)N3CCC(C4CCNCC4)CC3)ccc2NC(CC(=O)O)C1=O (centres undefined), the “activity change, negative = inhibition” value is reported as 10.5% [at 42.5 µM] (inactive).
For CCN(CC)CCOC(=O)C(c1ccccc1)C1CCCCC1 (centres undefined), the “activity change, negative = inhibition” value was -15.8% [at 42.5 µM] (inactive).
With O=C1C(O)=C(O)C(=O)C(O)=C1O the “activity change, negative = inhibition” value was 10.7% [at 42.5 µM] (inactive).
For Cc1[nH]c(C)c(Cl)c(=O)c1Cl, the activity change, negative = inhibition was 4.44% [at 18.9 µM] (inactive).
In the case of O=C(O)CNCC(=O)O, the activity change, negative = inhibition is reported as 1.55% [at 8.39 µM] (inactive).
In the case of O=C(CS)Nc1ccccc1, the “activity change, negative = inhibition” value is reported as -5.06% [at 42.5 µM] (inactive).
In the case of NCC(=O)CCC(=O)O, the “activity change, negative = inhibition” value is reported as -2.87% [at 42.5 µM] (inactive).
For Cc1ncc(CO)c(C=O)c1O, the “activity change, negative = inhibition” value was 6.18% [at 42.5 µM] (inactive).
With O=C1CCCCCCCCCCCC(=O)OCCO1 the “activity change, negative = inhibition” value was 0.198% (inactive).
In the case of CCOc1ccc(O)cc1, the “activity change, negative = inhibition” value is reported as -21.7% (inactive).
With NCCCN1CCOCC1 the “activity change, negative = inhibition” value was 15.3% (inactive).
For CCCCCCCCCCCCCCCCOS(=O)(=O)O, the “activity change, negative = inhibition” value was 13.9% [at 42.5 µM] (inactive).

System: not listed separately
Assay: qHTS assay to identify small molecule antagonists of the progesterone receptor (PR) signaling pathway - cell viability counter screen (AID 1346798); note: nearly all actives have a fitted effect of over 50% in size
Conditions: PR-UAS-bla HEK293T viability, CellTiter-Glo luminescence, 16 h; series mostly up to 92.4 µM; activity change, negative = cytotoxicity: at the top concentration
How it was run: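 PR-UAS-bla HEK293T cells in medium with 2% charcoal-stripped FBS were treated with compounds plus R5020 for 16 hr at 37C. Cell viability was then read by CellTiter-Glo luminescence after 30 min at room temperature in the same wells.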
In the case of COc1ccnc(CS(=O)c2nc3ccc(OC(F)F)cc3[nH]2)c1OC (centres undefined), the “activity change, negative = cytotoxicity” value is reported as 1.22% [at 42.5 µM] (inactive).
For O=C(O)c1ccc(S(=O)(=O)O)cc1C(=O)O, the “activity change, negative = cytotoxicity” value was 22.4% (inactive).
For CCOCC(O)COc1ccc(NC(=O)CC[S+](C)C)cc1 (centres undefined), the “activity change, negative = cytotoxicity” value was 1.47% [at 42.5 µM] (inactive).
In the case of CC(=O)c1cccc([N+](=O)[O-])c1, the “activity change, negative = cytotoxicity” value is reported as -1.5% (inactive).
For CCCCC1=NC2(CCCC2)C(=O)N1Cc1ccc(-c2ccccc2-c2nn[nH]n2)cc1, the “activity change, negative = cytotoxicity” value was -12.2% [at 42.5 µM] (inactive).
For CCCCCCCN, the “activity change, negative = cytotoxicity” value was -9.78% (inactive).
With CC(CC=O)c1ccccc1 (centres undefined) the “activity change, negative = cytotoxicity” value was -1.72% (inactive).
With CCOC(=O)C(=O)CCc1ccccc1 the “activity change, negative = cytotoxicity” value was 6.89% [at 42.5 µM] (inactive).
For C[N+](C)(C)CCOC(=O)CCC(=O)OCC[N+](C)(C)C, the “activity change, negative = cytotoxicity” value was 0.514% [at 42.5 µM] (inactive).
For CCCCCCCCO[C@@H]1O[C@H](CO)[C@@H](O)[C@H](O)[C@H]1O, the “activity change, negative = cytotoxicity” value was -5.43% (inactive).
In the case of c1cc(CCCc2ccncc2)ccn1, the “activity change, negative = cytotoxicity” value is reported as 30.7% (inactive).
With CCOC(=O)Cc1cccc2ccccc12 the “activity change, negative = cytotoxicity” value was 7.52% (inactive).
For Cc1cc(C(=O)O)ccc1[N+](=O)[O-], the “activity change, negative = cytotoxicity” value was -2.6% (inactive).
In the case of CCN(CC)CCNC(=O)c1cc(Br)c(N)cc1OC, the “activity change, negative = cytotoxicity” value is reported as -10% [at 42.5 µM] (inactive).
In the case of OC[C@H]1O[C@@H](OCCc2ccc(O)cc2)[C@H](O)[C@@H](O)[C@@H]1O, the “activity change, negative = cytotoxicity” value is reported as -0.729% [at 42.5 µM] (inactive).
For C=CCOc1ccccc1OCC(O)CNC(C)C (centres undefined), the “activity change, negative = cytotoxicity” value was -22.5% [at 42.5 µM] (inactive).
With CCOC(=O)c1cccnc1 the “activity change, negative = cytotoxicity” value was 0.701% [at 42.5 µM] (inactive).
With NCC(=O)O the activity change, negative = cytotoxicity was -3.8% [at 18.9 µM] (inactive).
With CN1Cc2cc(C(=O)N3CCC(C4CCNCC4)CC3)ccc2NC(CC(=O)O)C1=O (centres undefined) the “activity change, negative = cytotoxicity” value was -14% [at 42.5 µM] (inactive).
In the case of CCN(CC)CCOC(=O)C(c1ccccc1)C1CCCCC1 (centres undefined), the “activity change, negative = cytotoxicity” value is reported as -23.6% [at 42.5 µM] (inactive).
For Cc1[nH]c(C)c(Cl)c(=O)c1Cl, the activity change, negative = cytotoxicity was 10.6% [at 18.9 µM] (inactive).
For O=C(O)CNCC(=O)O, the activity change, negative = cytotoxicity was -2.59% [at 8.39 µM] (inactive).
For O=C(CS)Nc1ccccc1, the “activity change, negative = cytotoxicity” value was -9.11% [at 42.5 µM] (inactive).
In the case of Cc1ncc(CO)c(C=O)c1O, the “activity change, negative = cytotoxicity” value is reported as 1.3% [at 42.5 µM] (inactive).
In the case of CCOc1ccc(O)cc1, the “activity change, negative = cytotoxicity” value is reported as -13.2% (inactive).
For NCCCN1CCOCC1, the “activity change, negative = cytotoxicity” value was 6.14% (inactive).
With NCc1ccccc1Sc1ccccc1CO the “activity change, negative = cytotoxicity” value was 5.1% [at 42.5 µM] (inactive).
